This assay can be described thus: cell-free HIV fusion peptide-binding blockers – biochemical, uHTS, fluorescence dequenching, primary screen (AID 1986). The following applies: 30 min, stronger effect = higher value.
The mark [1] stands for this setting: measured here: repeat confirmation average inhibition, at 18.6 µM.

About 890 (0.31%) of roughly 290,000 compounds were called active. Rule as the data show it: active = inhibition mostly above about 52% (no sharp cut-off); inactive = mostly below about 76%. The full list was thinned out, with actives kept by preference.

Broadly, the inhibition is the relative decrease from the control value, in per cent. On to `COc1ccccc1C(=O)C1CCCN(C(=O)c2cnn(C(C)C)c2)C1` (stereo unspecified), for which the inhibition (at 20 µM) is -0.2% (inactive). Regarding `O=c1c(/C=N/O)c(Nc2ccccc2)nc2ccccn12`, the inhibition (at 20 µM) was -2.7% (inactive).

In the case of `C=CCNC(=S)NNc1nc(N2CCCC2)nc(N2CCCC2)n1`, the inhibition (at 20 µM) was -0.8% (inactive).

In the case of `COc1cc(OC)c(/C=N/n2c(C)nnc2C)c(OC)c1`, where the note is “at 20 µM”, the inhibition is -1.2% (inactive). The same measure, in the same setting: with `CC1CCCN(S(=O)(=O)c2ccc([N+](=O)[O-])cc2)C1` (stereo unspecified) the figure was 1.5% (inactive); with `O=C(NCc1cccs1)C1CC(=O)N(c2ccccc2)C1` (stereo unspecified), -2.2% (inactive). In the case of `N=C1/C(=C\c2coc3ccc(O)cc3c2=O)C(=O)N=C2SC=CN12`, the inhibition (at 20 µM) is 150% (inactive). For the molecule `Cc1cccc2c1N(C(=O)c1ccco1)C(C)(C)c1ssc(=S)c1-2`, the inhibition (at 20 µM) is -4.4% (inactive). On the same count and under the same terms, the figure for `CCN1CCN(CC(O)COc2ccc(Cl)cc2)CC1` (stereo unspecified) is -1.2% (inactive). On to `O=C1C=C(O)c2cccc3cccc1c23`, for which the inhibition (at 20 µM) was 9% (inactive). In the case of `COc1ccccc1NC(=O)N(Cc1cc2cc(OC)c(OC)cc2[nH]c1=O)CC1CCCO1` (stereo unspecified), the inhibition (at 20 µM) was -1.5% (inactive).

With `Cc1nc(C2COc3ccccc3O2)sc1C(=O)O` (stereo unspecified), under “at 20 µM”, the inhibition was 1.6% (inactive). Same read-out and setting: with `COc1cc(/C=C(/C#N)c2nc(-c3cc4ccccc4oc3=O)cs2)cc([N+](=O)[O-])c1O` the figure was 66.8% (active). On the same count and under the same terms, the figure for `Cn1c(=O)oc2cc(S(=O)(=O)NCc3ccc(F)cc3)ccc21` is 8.5% (inactive). On the same count and under the same terms, the figure for `CCOc1ccc(NC(=O)CN(C)C(=O)c2cccnc2SC)cc1OCC` is 0.9% (inactive). For `CC1=NOC(=O)/C1=C/c1ccc(O)cc1`, for the setting “at 20 µM”, the inhibition was 0.5% (inactive).

In the case of `CC(C(=O)N1CCN(C(=O)c2ccco2)CC1)n1sc2ccccc2c1=O` (stereo unspecified), where the note is “at 20 µM”, the inhibition was 1.6% (inactive). On to `O=C(O)c1ccc(COc2ccccc2/C=C2/NC(=O)N(c3cccc(Cl)c3)C2=O)cc1`, for which, for the setting “at 20 µM”, the inhibition is 53.3% (active). In the case of `CN1CCN(c2cc(N3CCN(C(=O)c4ccco4)CC3)c3c4c(onc24)-c2ccccc2C3=O)CC1`, for the setting “at 20 µM”, the inhibition was 5.9% (inactive).

`Cc1ccc(C)c(S(=O)(=O)N2CCN(C(=O)c3ccc(N4CCCC4)c([N+](=O)[O-])c3)CC2)c1`: where the note is “at 20 µM”, the inhibition is 0.3% (inactive). With `COc1ccc(CC(=O)Nc2c(C(=O)N3CCN(c4ncccn4)CC3)oc3ccccc23)cc1`, the inhibition (at 20 µM) was -0.6% (inactive).

On to `COCCN1C(=O)/C(=C/c2ccc(Oc3ccc([N+](=O)[O-])cn3)c(OC)c2)SC1=Nc1ccccc1`, for which, where the note is “at 20 µM”, the inhibition is 0.3% (inactive). Regarding `COc1ccccc1N1C(=O)C2C(C(=O)c3ccccc3)=NN(c3ccc(Br)cc3)C2C1=O` (stereo unspecified), the inhibition is 54.9% (active) (at 20 µM) and 55% under setting [1]. In the case of `Cc1ccc2c(c1)S/C(=C/c1ccc[n+](C)c1)N2CCO`, for the setting “at 20 µM”, the inhibition was -0.9% (inactive). Turning to `COC(=O)c1ccc2c(c1)C(C)(C)C(/C=C/c1ccccc1O)=[N+]2C`, under “at 20 µM”, the inhibition was 143% (inactive).

Take `O=c1c2ccccc2nc(/C=C/c2c[nH]c3ccccc23)n1CCO`: the inhibition (at 20 µM) is 5.3% (inactive). The same measure, in the same setting: with `Cc1ccc(/C=C2/SC(=S)N(C3CCCCC3)C2=O)o1` the figure was 32.1% (inactive). For `COc1ccc2nc(C)cc(NCc3ccc(F)cc3)c2c1`, the inhibition was 65.2% (active) (at 20 µM) and 53% under setting [1].

As to `CSc1nc(-c2ccco2)cc(-c2ccccc2)c1C#N`, the inhibition (at 20 µM) was -1.1% (inactive). Regarding `NC(=S)Nc1ccc(Cl)cc1Cl`, where the note is “at 20 µM”, the inhibition is -1.7% (inactive). Same read-out and setting: with `CCOC(=O)C1=C(COC(=O)C2(C)CC2(Cl)Cl)NC(=O)NC1c1ccccc1` (stereo unspecified) the figure was -1.7% (inactive); with `c1ccc2c(c1)nc(CN1CCOCC1)n1c3ccccc3nc21`, 2.2% (inactive).

On to `Cc1ccccc1-n1ncc2c1CC(C)(C)CC2NC(=O)c1cn[nH]c1C` (stereo unspecified), for which, where the note is “at 20 µM”, the inhibition was -0.7% (inactive). With `Cc1cc(C)cc(NC(=O)c2cccn2-c2ncc(C(F)(F)F)cc2Cl)c1`, the inhibition (at 20 µM) was 2.6% (inactive). For the molecule `CCNc1cc(=O)n(C)c(=O)n1C`, the inhibition (at 20 µM) was 0.1% (inactive). As to `COc1cc(/C=N/Nc2nc3ccccc3s2)cc([N+](=O)[O-])c1O`, the inhibition (at 20 µM) was 55.5% (active). In the case of `COc1ccc(/C=C2\SC(=S)N(C(Cc3ccccc3)C(=O)O)C2=O)cc1` (stereo unspecified), under “at 20 µM”, the inhibition is 38.4% (inactive). Take `O=C(O)CCCCCN1C(=O)/C(=C\c2ccncc2)SC1=S`: the inhibition (at 20 µM) is 6.4% (inactive). Same read-out and setting: the figure for `Cc1ccc(CCNC(=O)c2nnc(CS(=O)(=O)c3ccccc3)o2)cc1` is -0.3% (inactive); for `O=C(CCl)Nc1nc(-c2ccco2)c(-c2ccco2)s1` it is 64.5% (active); for `CCCCCCCNC(=O)C1(CC2CC(c3ccc(Cl)cc3)=NO2)CCN(C(=O)OC(C)(C)C)CC1` (stereo unspecified) it is 0.6% (inactive). For the molecule `Cc1c(OC(C)C(=O)NCCCN2CCCC2=O)ccc2c3c(c(=O)oc12)CCCC3` (stereo unspecified), for the setting “at 20 µM”, the inhibition is -2.1% (inactive).

On to `O=C(NNC(=O)c1ccc([N+](=O)[O-])cc1)c1ccc(Br)cc1`, for which, under “at 20 µM”, the inhibition is 2% (inactive). The same measure, in the same setting: with `Cc1cc(C)nc(SCc2nc(N)nc(-c3ccccc3O)n2)n1` the figure was -1.6% (inactive). Still for that read-out and setting: with `Cc1ccc(S(=O)(=O)N(CC(=O)Nc2ccccc2C(=O)O)c2cccc(Cl)c2C)cc1` the figure was 52% (active); with `CCC(=O)OCc1cc2cccc(C)c2[nH]c1=O`, -1.9% (inactive); with `COc1cccc(NC(=O)N2CCC(NC(=O)C(Cc3ccccc3F)NC(C)=O)CC2)c1` (stereo unspecified), -0.5% (inactive). As for `COc1cccc(-c2noc(CCCC(=O)Nc3ccc(C(N)=O)cc3)n2)c1`, the inhibition (at 20 µM) is 0.5% (inactive). On to `CCOC(=O)C1=C(O)/C(=C/c2ccc(-c3ccccc3C(=O)O)o2)SC1=Nc1ccc(OC)cc1`, for which, where the note is “at 20 µM”, the inhibition was 51.8% (active). Take `Cc1ccc(C(=O)C2=C(O)C(=O)N(Cc3ccco3)C2c2cccc(Cl)c2)o1` (stereo unspecified): the inhibition (at 20 µM) is 25.7% (inactive). Still for that read-out and setting: the figure for `COc1ccc(NC(=O)CCCN2C(=O)/C(=C\c3ccco3)SC2=S)cc1` is 33.7% (inactive); for `Cn1cccc1/C=C1\SC(=S)N(NC(=O)c2ccccc2Cl)C1=O` it is 22.1% (inactive).

Take `COc1ccc(Br)cc1C(=O)Nc1ccc(N2CCCC2)cc1`: under “at 20 µM”, the inhibition is -1.9% (inactive). As for `O=c1c(/C=N/Nc2ccccc2)c(Sc2nnnn2-c2ccccc2)nc2ccccn12`, the inhibition (at 20 µM) was 96.2% (active). On to `O=C(Nc1cccc(-c2nc3cc(Cl)ccc3o2)c1)C1CCCO1` (stereo unspecified), for which the inhibition (at 20 µM) was 1% (inactive). For the molecule `Cc1ccc(S(=O)(=O)NC(=O)c2ccc(Br)o2)c(C)c1`, the inhibition (at 20 µM) was -0.8% (inactive).

On to `COc1cc(/C=C2\S/C(=N/S(=O)(=O)c3ccccc3)NC2=O)c([N+](=O)[O-])cc1OC`, for which the inhibition is, setting by setting: (at 20 µM) 59.3% (inactive); under setting [1], 33.8%. In the case of `N#C/C(=C\c1ccc(N2CCOCC2)o1)C(=O)N1CCOCC1`, the inhibition (at 20 µM) is 53.5% (active) and the inhibition under setting [1] is 83.9%. Regarding `Cc1nc(SCC(=O)N2c3ccccc3Sc3ccccc32)n[nH]1`, the inhibition (at 20 µM) was -1.2% (inactive). For `CN(C)CCN(C(=O)/C=C/c1cccs1)c1nc2c(F)cc(F)cc2s1`, the inhibition (at 20 µM) is 56.7% (active). For the molecule `CC(C)(C)c1cc(C(=O)C[n+]2ccc(C(=O)NCCCO)cc2)cc(C(C)(C)C)c1O`, where the note is “at 20 µM”, the inhibition was -4% (inactive). The same measure, in the same setting: the figure for `Cc1cc2ccccn2c1C(=O)c1ccc(NN)c([N+](=O)[O-])c1` is -4.5% (inactive).

(Values after PubChem BioAssay AID1986 (Sanford-Burnham Center for Chemical Genomics, 2009).)
